From the supplement of paper PMC10849652
Of roughly 8,800 targets only a part is listed; those with a hit were picked by preference. About 0.5% of all pairs of compound and target were hits.

Experiments:
Assay in all cases: log2 fold change, soluble protein after heating vs DMSO (PISA); higher = thermal stabilisation; K562 lysate, 10 uM; active = over 0.2 and 3.5 SD of the protein, either way, in both replicates (recomputed)
lapatinib = compound: CS(=O)(=O)CCNCc1ccc(-c2ccc3ncnc(Nc4ccc(OCc5cccc(F)c5)c(Cl)c4)c3c2)o1 [lapatinib]
Summary of the method: (§1)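 Log-two fold change in thermal stability relative to solvent controls is reported from duplicates. For each sample, crude K562 extract from dounce-homogenised pellets in PBS pH 7.4 with 1 mM MgCl2, at 1 mg/mL protein, was treated with 10 μM compound for 30 min. Aliquots heated for 3 min across 48°C-58°C were pooled, brought to 0.5% NP-40 at 4°C and cleared at 21,000xg for 90 min. The supernatant was quantified by TMTpro 16plex LC-MS/MS with channel sums equalised.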

pictilisib = compound: CS(=O)(=O)N1CCN(Cc2cc3nc(-c4cccc5[nH]ncc45)nc(N4CCOCC4)c3s2)CC1 [pictilisib]
Summary of the method: as §1

crizotinib = compound: C[C@@H](Oc1cc(-c2cnn(C3CCNCC3)c2)cnc1N)c1c(Cl)ccc(F)c1Cl [crizotinib]
Summary of the method: as §1

[1] = compound: C[C@H](C1=CC=C(C=C1)C(=O)NC2=C3C=CNC3=NC=C2)N
Summary of the method: as §1

duvelisib = compound: C[C@H](Nc1ncnc2nc[nH]c12)c1cc2cccc(Cl)c2c(=O)n1-c1ccccc1 [duvelisib]
Summary of the method: as §1

gandotinib = compound: Cc1cc(Nc2cc(CN3CCOCC3)c3nc(C)c(Cc4ccc(Cl)cc4F)n3n2)n[nH]1 [gandotinib]
Summary of the method: as §1

tozasertib = compound: Cc1cc(Nc2cc(N3CCN(C)CC3)nc(Sc3ccc(NC(=O)C4CC4)cc3)n2)n[nH]1 [tozasertib]
Summary of the method: as §1

doramapimod = compound: Cc1ccc(-n2nc(C(C)(C)C)cc2NC(=O)Nc2ccc(OCCN3CCOCC3)c3ccccc23)cc1 [doramapimod]
Summary of the method: as §1

bafetinib = compound: Cc1ccc(NC(=O)c2ccc(CN3CC[C@H](N(C)C)C3)c(C(F)(F)F)c2)cc1Nc1nccc(-c2cncnc2)n1 [bafetinib]
Summary of the method: as §1

[2] = compound: Cc1cccc(CC(=O)N2CCc3c2ccc(-c2cn(C)c4ncnc(N)c24)c3F)n1
Summary of the method: as §1

nilotinib = compound: Cc1cn(-c2cc(NC(=O)c3ccc(C)c(Nc4nccc(-c5cccnc5)n4)c3)cc(C(F)(F)F)c2)cn1 [nilotinib]
Summary of the method: as §1

[3] = compound: Cc1nc(Nc2n[nH]c3c2CN(C(=O)N[C@H](CN(C)C)c2ccccc2)C3(C)C)c2sccc2n1
Summary of the method: as §1

dasatinib = compound: Cc1nc(Nc2ncc(C(=O)Nc3c(C)cccc3Cl)s2)cc(N2CCN(CCO)CC2)n1 [dasatinib]
Summary of the method: as §1

[4] = compound: Cc1ncc(-c2ccnc(Nc3ccc(S(C)(=O)=O)cc3)n2)n1C(C)C
Summary of the method: as §1

[5] = compound: Cn1cc(-c2ccc3c(c2)CCN3C(=O)Cc2cccc(C(F)(F)F)c2)c2c(N)ncnc21
Summary of the method: as §1

quisinostat = compound: Cn1cc(CNCC2CCN(c3ncc(C(=O)NO)cn3)CC2)c2ccccc21 [quisinostat]
Summary of the method: as §1

tipifarnib = compound: Cn1cncc1[C@@](N)(c1ccc(Cl)cc1)c1ccc2c(c1)c(-c1cccc(Cl)c1)cc(=O)n2C [tipifarnib]
Summary of the method: as §1

[6] = compound: NC(=O)Nc1cc(-c2cccc(F)c2)sc1C(=O)N[C@H]1CCCNC1
Summary of the method: as §1

[7] = compound: NC(=O)c1cnc(N[C@@H]2CCCC[C@@H]2N)nc1Nc1cccc(-n2nccn2)c1
Summary of the method: as §1

[8] = compound: NC1(c2ccc(-c3nc4ccn5c(=O)[nH]nc5c4cc3-c3ccccc3)cc2)CCC1
Summary of the method: as §1

Measured: log2 fold change

CXXC1 isoform 2 (UniProt Q9P0U4)
UniProt Q9P0U4, sequence (Q9P0U4 whole entry, looked up): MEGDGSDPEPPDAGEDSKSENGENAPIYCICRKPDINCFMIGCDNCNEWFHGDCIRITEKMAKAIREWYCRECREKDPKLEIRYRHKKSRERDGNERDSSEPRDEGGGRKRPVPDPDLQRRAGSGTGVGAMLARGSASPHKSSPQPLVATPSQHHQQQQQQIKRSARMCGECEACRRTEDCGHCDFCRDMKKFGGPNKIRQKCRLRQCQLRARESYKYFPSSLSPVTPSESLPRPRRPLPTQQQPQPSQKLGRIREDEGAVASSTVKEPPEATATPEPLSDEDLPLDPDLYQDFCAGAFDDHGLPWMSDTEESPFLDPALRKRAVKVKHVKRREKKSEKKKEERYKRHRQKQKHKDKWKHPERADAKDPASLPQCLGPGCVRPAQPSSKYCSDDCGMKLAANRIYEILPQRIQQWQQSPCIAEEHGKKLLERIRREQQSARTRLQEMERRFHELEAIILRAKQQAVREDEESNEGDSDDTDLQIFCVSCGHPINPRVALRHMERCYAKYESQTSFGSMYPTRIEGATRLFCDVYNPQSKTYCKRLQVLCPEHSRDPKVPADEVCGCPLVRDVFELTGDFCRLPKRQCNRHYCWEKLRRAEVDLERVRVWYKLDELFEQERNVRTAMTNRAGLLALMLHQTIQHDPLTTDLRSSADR
inactive: lapatinib -0.024 | pictilisib 0.107 | crizotinib -0.089 | [1] 0.058 | duvelisib 0.154 | gandotinib -0.046 | tozasertib -0.028 | doramapimod 0.018 | bafetinib -0.047 | [2] 0.005 | nilotinib 0.032 | [3] 0.029 | dasatinib -0.504 | [4] 0.026 | [5] -0.191 | quisinostat -0.159 | tipifarnib -0.039 | [6] -0.013 | [7] -0.021 | [8] 0.082

CNOT4 isoform 6 (UniProt O95628)
active: doramapimod -0.234
inactive: lapatinib 0.039 | pictilisib -0.06 | crizotinib 0.146 | [1] -0.093 | duvelisib -0.011 | gandotinib 0.075 | tozasertib -0.027 | bafetinib -0.054 | [2] 0.028 | nilotinib -0.004 | [3] 0.053 | dasatinib 0.034 | [4] 0.057 | [5] 0.013 | quisinostat 0.107 | tipifarnib -0.018 | [6] 0.041 | [7] -0.022 | [8] 0.008

CHUK (UniProt O15111)
inactive: lapatinib 0.001 | pictilisib -0.031 | crizotinib -0.067 | [1] 0.112 | duvelisib 0.036 | gandotinib -0.067 | tozasertib 0.024 | doramapimod 0.008 | bafetinib -0.001 | [2] -0.048 | nilotinib -0.029 | [3] 0.015 | dasatinib -0.091 | [4] 0.035 | [5] 0.059 | quisinostat -0.131 | tipifarnib -0.015 | [6] 0.078 | [7] -0.006 | [8] -0.116

COTL1 (UniProt Q14019)
UniProt Q14019, sequence (Q14019 whole entry, looked up): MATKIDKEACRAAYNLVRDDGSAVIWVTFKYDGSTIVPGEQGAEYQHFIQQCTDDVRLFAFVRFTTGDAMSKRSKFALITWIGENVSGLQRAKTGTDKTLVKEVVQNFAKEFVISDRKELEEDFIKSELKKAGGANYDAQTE
inactive: lapatinib 0.007 | pictilisib 0.016 | crizotinib 0.045 | [1] 0.245 | duvelisib -0.009 | gandotinib -0.062 | tozasertib 0.024 | doramapimod -0.044 | bafetinib 0.102 | [2] -0.122 | nilotinib 0.021 | [3] 0.003 | dasatinib 0.024 | [4] 0.031 | [5] 0.023 | quisinostat 0.017 | tipifarnib 0.055 | [6] -0.075 | [7] -0.028 | [8] -0.011

DHFR (UniProt P00374)
UniProt P00374, sequence (P00374 whole entry, looked up): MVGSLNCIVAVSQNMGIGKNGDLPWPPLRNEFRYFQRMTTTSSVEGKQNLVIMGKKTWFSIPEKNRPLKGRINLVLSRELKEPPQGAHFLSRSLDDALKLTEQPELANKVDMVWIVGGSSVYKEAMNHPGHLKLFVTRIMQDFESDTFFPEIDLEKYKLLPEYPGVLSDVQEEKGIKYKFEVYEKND
inactive: lapatinib -0.012 | pictilisib -0.069 | crizotinib -0.054 | [1] 0.04 | duvelisib -0.015 | gandotinib -0.099 | tozasertib 0.022 | doramapimod 0.011 | bafetinib -0.047 | [2] -0.077 | nilotinib 0.023 | [3] -0.041 | dasatinib -0.091 | [4] 0.019 | [5] 0.073 | quisinostat -0.009 | tipifarnib -0.012 | [6] 0.039 | [7] -0.129 | [8] -0.04

CMPK2 (UniProt Q5EBM0)
inactive: lapatinib 0.065 | pictilisib 0 | crizotinib 0.007 | [1] -0.074 | duvelisib 0.043 | gandotinib 0.008 | tozasertib 0.018 | doramapimod -0.01 | bafetinib -0.061 | [2] 0.056 | nilotinib -0.075 | [3] -0.01 | dasatinib -0.067 | [4] 0.005 | [5] -0.011 | quisinostat -0.02 | tipifarnib 0.042 | [6] 0.032 | [7] -0.006 | [8] 0.013

DOK1 (UniProt Q99704)
inactive: lapatinib 0.01 | pictilisib -0.026 | crizotinib 0.007 | [1] -0.056 | duvelisib -0.002 | gandotinib 0.042 | tozasertib 0.008 | doramapimod 0.044 | bafetinib -0.006 | [2] -0.001 | nilotinib -0.019 | [3] 0.05 | dasatinib 0.014 | [4] -0.103 | [5] 0.023 | quisinostat -0.032 | tipifarnib 0.048 | [6] 0.07 | [7] -0.055 | [8] 0.018

CMTM3 (UniProt Q96MX0)
inactive: lapatinib -0.027 | pictilisib 0.029 | crizotinib -0.069 | [1] 0.023 | duvelisib -0.052 | gandotinib 0.016 | tozasertib 0.042 | doramapimod 0.025 | bafetinib -0.057 | [2] -0.059 | nilotinib 0.07 | [3] 0.048 | dasatinib 0.05 | [4] 0.144 | [5] 0.015 | quisinostat 0.023 | tipifarnib -0.111 | [6] -0.115 | [7] -0.055 | [8] -0.026

CYCS (UniProt P99999)
UniProt P99999, sequence (P99999 whole entry, looked up): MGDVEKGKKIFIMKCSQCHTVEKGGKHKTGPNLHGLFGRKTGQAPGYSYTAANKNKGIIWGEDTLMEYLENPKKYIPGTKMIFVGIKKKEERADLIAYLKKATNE
inactive: lapatinib 0.015 | pictilisib -0.033 | crizotinib 0.036 | [1] -0.054 | duvelisib -0.039 | gandotinib 0.056 | tozasertib -0.004 | doramapimod -0.029 | bafetinib 0.06 | [2] -0.006 | nilotinib 0.014 | [3] -0.038 | dasatinib 0.001 | [4] 0.008 | [5] -0.037 | quisinostat 0.035 | tipifarnib 0.015 | [6] -0.003 | [7] -0.015 | [8] 0.022

DOCK8 (UniProt Q8NF50)
UniProt Q8NF50, sequence (Q8NF50 whole entry, looked up): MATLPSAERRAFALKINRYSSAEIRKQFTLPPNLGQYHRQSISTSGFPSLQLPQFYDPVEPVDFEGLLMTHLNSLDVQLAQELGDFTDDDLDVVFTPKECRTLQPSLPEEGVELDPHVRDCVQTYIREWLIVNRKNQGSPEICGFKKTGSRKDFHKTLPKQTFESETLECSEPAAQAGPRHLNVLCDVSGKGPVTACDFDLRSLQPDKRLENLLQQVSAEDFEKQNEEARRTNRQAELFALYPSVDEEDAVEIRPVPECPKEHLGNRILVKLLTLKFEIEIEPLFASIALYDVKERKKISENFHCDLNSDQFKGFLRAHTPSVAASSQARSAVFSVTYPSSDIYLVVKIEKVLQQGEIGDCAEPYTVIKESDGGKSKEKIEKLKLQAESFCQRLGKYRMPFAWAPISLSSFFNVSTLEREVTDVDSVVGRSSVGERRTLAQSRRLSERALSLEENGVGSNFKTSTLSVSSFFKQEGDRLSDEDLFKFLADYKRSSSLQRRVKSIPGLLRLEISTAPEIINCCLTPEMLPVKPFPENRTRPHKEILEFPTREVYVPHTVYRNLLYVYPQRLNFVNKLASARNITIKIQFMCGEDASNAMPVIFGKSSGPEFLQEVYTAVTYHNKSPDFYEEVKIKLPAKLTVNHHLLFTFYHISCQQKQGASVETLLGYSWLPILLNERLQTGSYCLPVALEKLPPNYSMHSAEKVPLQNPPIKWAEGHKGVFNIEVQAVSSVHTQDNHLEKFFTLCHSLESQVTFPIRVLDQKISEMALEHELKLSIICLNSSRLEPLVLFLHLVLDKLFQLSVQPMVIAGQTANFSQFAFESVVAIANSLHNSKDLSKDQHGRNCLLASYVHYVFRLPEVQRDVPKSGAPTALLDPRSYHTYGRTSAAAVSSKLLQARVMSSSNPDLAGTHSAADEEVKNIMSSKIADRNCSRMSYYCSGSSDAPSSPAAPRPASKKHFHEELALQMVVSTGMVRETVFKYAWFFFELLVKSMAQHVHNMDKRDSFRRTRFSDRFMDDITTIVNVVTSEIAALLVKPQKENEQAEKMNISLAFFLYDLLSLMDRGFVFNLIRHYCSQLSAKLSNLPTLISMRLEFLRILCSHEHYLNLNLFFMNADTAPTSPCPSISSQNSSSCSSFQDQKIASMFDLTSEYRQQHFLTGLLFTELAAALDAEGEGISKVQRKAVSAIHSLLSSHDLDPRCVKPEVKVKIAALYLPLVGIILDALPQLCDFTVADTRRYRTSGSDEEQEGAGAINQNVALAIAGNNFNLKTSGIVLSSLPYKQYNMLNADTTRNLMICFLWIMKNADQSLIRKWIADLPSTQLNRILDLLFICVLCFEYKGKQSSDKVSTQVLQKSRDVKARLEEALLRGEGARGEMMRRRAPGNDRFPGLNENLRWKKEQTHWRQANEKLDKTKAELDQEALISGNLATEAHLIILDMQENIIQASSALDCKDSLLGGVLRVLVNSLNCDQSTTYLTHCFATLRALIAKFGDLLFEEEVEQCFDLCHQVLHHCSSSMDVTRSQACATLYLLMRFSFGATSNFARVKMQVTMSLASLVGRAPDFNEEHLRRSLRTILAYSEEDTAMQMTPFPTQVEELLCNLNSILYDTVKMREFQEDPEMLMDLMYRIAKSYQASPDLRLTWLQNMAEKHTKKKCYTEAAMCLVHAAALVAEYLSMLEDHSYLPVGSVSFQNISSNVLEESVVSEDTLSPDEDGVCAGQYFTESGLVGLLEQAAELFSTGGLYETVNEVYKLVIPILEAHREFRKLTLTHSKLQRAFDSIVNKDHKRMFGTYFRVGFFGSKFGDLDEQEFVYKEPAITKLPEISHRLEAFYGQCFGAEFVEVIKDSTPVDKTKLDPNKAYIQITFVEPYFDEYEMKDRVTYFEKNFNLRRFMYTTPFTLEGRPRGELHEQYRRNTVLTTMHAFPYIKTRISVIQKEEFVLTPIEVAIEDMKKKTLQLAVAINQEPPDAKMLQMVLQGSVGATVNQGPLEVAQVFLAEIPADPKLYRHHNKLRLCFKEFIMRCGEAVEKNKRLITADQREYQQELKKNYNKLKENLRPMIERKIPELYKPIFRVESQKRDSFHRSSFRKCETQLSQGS
inactive: lapatinib -0.032 | pictilisib -0.011 | crizotinib -0.03 | [1] -0.002 | duvelisib 0.003 | gandotinib -0.097 | tozasertib 0.042 | doramapimod 0.029 | bafetinib -0.062 | [2] 0.02 | nilotinib -0.007 | [3] -0.023 | dasatinib -0.045 | [4] 0.04 | [5] 0.058 | quisinostat -0.053 | tipifarnib -0.033 | [6] 0.032 | [7] 0.016 | [8] 0

CYP51A1 (UniProt Q16850)
UniProt Q16850, sequence (Q16850 whole entry, looked up): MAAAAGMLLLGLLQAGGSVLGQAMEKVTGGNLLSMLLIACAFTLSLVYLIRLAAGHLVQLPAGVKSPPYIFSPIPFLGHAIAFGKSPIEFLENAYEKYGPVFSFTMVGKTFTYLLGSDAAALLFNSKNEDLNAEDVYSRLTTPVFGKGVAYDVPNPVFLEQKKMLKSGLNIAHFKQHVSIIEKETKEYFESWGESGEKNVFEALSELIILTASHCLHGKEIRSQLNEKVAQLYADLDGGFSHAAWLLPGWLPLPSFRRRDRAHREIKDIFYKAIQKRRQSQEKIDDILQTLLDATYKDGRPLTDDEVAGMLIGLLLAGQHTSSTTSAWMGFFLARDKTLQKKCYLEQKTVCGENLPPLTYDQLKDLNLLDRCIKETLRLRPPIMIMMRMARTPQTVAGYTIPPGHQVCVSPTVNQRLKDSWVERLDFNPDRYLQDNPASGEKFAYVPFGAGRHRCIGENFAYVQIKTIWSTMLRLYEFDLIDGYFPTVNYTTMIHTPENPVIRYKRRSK
active: gandotinib 0.447 | bafetinib 0.385 | tipifarnib 0.664
inactive: lapatinib 0.105 | pictilisib 0.024 | crizotinib 0.023 | [1] -0.036 | duvelisib -0.065 | tozasertib 0 | doramapimod 0.089 | [2] 0.045 | nilotinib 0.124 | [3] -0.026 | dasatinib 0.048 | [4] 0.034 | [5] 0.083 | quisinostat -0.021 | [6] -0.016 | [7] -0.009 | [8] -0.081

CORO1A (UniProt P31146)
UniProt P31146, sequence (P31146 whole entry, looked up): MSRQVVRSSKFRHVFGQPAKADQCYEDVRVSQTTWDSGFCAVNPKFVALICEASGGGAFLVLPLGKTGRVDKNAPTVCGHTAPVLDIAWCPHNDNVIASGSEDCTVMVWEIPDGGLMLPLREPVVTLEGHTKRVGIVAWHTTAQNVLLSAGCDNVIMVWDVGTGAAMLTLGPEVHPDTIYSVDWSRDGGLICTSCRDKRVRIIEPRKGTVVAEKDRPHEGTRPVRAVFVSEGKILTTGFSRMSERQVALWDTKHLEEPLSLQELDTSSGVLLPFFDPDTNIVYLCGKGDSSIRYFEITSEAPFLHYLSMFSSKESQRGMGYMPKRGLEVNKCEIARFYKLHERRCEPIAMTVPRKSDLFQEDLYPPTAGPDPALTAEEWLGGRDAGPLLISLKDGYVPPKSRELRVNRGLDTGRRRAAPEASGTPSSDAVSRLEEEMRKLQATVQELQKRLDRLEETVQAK
inactive: lapatinib -0.018 | pictilisib -0.058 | crizotinib -0.008 | [1] -0.069 | duvelisib 0.038 | gandotinib 0.037 | tozasertib 0.089 | doramapimod 0.009 | bafetinib -0.028 | [2] -0.001 | nilotinib 0.003 | [3] -0.012 | dasatinib -0.146 | [4] 0.022 | [5] 0.034 | quisinostat -0.028 | tipifarnib 0.032 | [6] -0.015 | [7] -0.017 | [8] -0.026

CHEK1 (UniProt O14757)
active: [6] 0.242
inactive: lapatinib -0.008 | pictilisib -0.003 | crizotinib -0.021 | [1] 0.174 | duvelisib -0.009 | gandotinib -0.014 | tozasertib 0.017 | doramapimod 0.04 | bafetinib -0.025 | [2] 0.015 | nilotinib -0.011 | [3] -0.158 | dasatinib 0.02 | [4] -0.048 | [5] -0.007 | quisinostat -0.032 | tipifarnib 0.016 | [7] 0.003 | [8] -0.042

CTNND1 isoform 3 (UniProt O60716)
inactive: lapatinib -0.019 | pictilisib -0.047 | crizotinib -0.039 | [1] -0.006 | duvelisib 0.008 | gandotinib -0.001 | tozasertib 0.002 | doramapimod 0.007 | bafetinib -0.025 | [2] 0.04 | nilotinib -0.027 | [3] -0.02 | dasatinib 0.006 | [4] -0.017 | [5] 0.009 | quisinostat -0.065 | tipifarnib -0.06 | [6] 0.027 | [7] 0.065 | [8] -0.065

COG5 isoform 2 (UniProt Q9UP83)
UniProt Q9UP83, sequence (Q9UP83 whole entry, looked up): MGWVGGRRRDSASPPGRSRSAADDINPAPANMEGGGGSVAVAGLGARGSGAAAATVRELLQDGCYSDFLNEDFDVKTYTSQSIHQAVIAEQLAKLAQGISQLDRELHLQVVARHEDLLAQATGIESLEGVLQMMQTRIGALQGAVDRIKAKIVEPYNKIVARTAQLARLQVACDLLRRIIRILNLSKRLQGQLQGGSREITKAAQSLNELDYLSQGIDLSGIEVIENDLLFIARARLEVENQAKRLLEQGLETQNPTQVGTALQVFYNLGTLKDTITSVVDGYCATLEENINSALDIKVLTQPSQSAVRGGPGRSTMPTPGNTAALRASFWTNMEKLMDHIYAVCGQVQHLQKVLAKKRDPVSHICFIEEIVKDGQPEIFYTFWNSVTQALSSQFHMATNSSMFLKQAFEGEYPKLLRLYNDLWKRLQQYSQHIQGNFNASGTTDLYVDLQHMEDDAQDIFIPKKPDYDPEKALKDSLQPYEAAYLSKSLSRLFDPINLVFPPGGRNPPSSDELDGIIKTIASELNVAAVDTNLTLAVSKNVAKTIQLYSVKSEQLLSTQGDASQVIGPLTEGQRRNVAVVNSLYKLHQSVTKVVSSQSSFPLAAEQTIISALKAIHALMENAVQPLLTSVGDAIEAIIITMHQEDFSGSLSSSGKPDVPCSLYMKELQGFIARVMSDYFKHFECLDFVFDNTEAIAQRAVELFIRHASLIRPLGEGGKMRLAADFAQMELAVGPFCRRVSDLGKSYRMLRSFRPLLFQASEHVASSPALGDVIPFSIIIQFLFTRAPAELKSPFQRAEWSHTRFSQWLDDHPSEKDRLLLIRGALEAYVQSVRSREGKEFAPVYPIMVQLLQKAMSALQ
inactive: lapatinib -0.059 | pictilisib -0.03 | crizotinib -0.025 | [1] 0.027 | duvelisib 0.007 | gandotinib -0.071 | tozasertib 0.013 | doramapimod -0.024 | bafetinib -0.034 | [2] 0.062 | nilotinib -0.023 | [3] 0.057 | dasatinib -0.153 | [4] -0.003 | [5] 0.037 | quisinostat -0.031 | tipifarnib -0.019 | [6] 0.043 | [7] -0.081 | [8] -0.12
